# Assay results taken from the supplement of paper PMC6411743.
# ± gives the standard deviation of the averaged measurements. Of roughly 5,400 targets only a part is listed; those with the largest changes were picked by preference.
# Compound: Nc1nc2c(ncn2[C@@H]2O[C@H](COP(=O)(O)OP(=O)(O)OP(=O)(O)O)[C@@H](O)[C@H]2O)c(=O)[nH]1 [guanosine triphosphate]
# Test: NP40-soluble protein abundance relative to vehicle (solubility fold change) (ratio); higher = more soluble protein in presence of GTP
# Procedure, shortened: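 Values are fold changes against the detergent-processed vehicle, based on vsn-normalised intensities. Jurkat crude lysate was treated at eight concentrations from 0.1 to 10 mM (10 min at room temperature, then 3 min at 37 °C), solubilised with 0.8% NP40 and benzonase, ultracentrifuged and analysed by TMT-labelled LC-MS/MS over three independent experiments.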
# Sequence of UniProt Q9BPX3 (Q9BPX3 whole entry, looked up): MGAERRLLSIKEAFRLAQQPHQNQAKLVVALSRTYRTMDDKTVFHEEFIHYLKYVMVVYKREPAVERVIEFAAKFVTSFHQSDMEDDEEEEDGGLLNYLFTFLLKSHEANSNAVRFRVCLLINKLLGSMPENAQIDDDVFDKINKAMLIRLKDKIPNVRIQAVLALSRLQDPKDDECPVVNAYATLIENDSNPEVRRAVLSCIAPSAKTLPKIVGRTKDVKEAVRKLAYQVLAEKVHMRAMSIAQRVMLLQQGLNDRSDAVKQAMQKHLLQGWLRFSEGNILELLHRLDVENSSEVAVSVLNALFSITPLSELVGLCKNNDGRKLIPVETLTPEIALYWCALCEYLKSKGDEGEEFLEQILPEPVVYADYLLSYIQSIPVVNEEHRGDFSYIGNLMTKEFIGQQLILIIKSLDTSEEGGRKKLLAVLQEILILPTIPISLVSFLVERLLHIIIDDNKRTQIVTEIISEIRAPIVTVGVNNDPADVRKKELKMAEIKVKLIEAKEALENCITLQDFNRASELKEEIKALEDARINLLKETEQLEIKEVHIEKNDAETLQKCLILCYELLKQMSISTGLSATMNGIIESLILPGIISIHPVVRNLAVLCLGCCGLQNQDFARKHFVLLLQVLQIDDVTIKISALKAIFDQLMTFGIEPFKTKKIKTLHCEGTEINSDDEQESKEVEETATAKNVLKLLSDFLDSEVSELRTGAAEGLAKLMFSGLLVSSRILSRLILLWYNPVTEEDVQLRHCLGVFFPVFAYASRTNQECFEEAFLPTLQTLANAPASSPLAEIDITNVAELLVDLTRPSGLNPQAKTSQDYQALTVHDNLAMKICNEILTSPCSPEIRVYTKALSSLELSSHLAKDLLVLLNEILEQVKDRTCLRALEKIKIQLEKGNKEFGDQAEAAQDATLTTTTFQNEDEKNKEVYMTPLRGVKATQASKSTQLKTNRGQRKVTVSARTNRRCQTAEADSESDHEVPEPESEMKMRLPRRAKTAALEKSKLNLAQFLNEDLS
# Sequence of UniProt Q92900 (Q92900 whole entry): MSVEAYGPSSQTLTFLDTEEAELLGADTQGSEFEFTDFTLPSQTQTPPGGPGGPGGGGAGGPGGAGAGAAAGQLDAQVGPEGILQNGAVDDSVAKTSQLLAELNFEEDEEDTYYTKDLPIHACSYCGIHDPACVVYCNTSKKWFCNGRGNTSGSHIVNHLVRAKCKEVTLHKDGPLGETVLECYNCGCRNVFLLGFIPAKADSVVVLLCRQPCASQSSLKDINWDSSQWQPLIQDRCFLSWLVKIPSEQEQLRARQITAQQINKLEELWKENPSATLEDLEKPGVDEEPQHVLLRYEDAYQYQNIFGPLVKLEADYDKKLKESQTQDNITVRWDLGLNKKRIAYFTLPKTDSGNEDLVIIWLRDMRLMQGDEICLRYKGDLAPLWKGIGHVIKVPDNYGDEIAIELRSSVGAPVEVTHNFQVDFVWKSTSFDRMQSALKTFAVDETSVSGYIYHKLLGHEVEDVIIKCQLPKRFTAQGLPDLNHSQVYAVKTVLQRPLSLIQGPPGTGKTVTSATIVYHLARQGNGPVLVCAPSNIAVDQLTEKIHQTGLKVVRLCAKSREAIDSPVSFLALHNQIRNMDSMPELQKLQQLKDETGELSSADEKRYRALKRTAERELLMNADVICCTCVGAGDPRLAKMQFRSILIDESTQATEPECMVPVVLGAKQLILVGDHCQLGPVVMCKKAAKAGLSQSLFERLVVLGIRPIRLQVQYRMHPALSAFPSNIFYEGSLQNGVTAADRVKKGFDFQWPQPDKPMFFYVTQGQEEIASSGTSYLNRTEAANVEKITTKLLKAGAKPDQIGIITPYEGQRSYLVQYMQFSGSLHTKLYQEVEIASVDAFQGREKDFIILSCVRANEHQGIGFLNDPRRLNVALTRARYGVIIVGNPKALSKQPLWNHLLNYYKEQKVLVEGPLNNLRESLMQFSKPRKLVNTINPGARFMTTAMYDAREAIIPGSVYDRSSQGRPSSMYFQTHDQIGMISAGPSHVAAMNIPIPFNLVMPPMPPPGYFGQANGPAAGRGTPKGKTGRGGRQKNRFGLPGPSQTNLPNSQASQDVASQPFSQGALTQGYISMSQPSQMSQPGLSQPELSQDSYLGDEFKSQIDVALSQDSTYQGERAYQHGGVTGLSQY
# Sequence of UniProt Q9NPD3 (Q9NPD3 whole entry): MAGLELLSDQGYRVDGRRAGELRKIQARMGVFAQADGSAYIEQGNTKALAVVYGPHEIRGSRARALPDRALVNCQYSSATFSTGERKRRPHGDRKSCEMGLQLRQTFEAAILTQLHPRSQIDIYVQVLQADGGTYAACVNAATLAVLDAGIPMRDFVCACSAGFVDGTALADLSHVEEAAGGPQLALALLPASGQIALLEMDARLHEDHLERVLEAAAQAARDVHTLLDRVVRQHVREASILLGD
# Sequence of UniProt Q96B97 (Q96B97 whole entry): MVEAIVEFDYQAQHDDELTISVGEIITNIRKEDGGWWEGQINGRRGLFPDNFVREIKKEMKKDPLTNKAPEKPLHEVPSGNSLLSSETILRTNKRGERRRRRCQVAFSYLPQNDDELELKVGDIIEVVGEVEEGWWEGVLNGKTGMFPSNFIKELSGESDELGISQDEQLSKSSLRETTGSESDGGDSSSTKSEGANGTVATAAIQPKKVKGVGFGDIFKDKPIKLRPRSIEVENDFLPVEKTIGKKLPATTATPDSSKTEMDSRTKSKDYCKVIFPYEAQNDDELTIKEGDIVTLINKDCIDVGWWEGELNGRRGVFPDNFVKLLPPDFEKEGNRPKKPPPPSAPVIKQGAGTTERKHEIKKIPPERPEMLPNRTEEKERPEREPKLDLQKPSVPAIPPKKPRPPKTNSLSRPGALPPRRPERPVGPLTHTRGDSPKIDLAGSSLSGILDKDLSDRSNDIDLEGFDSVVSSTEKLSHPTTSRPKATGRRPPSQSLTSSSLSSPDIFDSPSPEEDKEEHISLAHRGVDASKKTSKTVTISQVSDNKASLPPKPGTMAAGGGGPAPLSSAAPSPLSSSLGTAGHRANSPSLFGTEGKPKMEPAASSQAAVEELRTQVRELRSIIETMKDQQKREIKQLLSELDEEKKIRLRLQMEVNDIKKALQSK
# Sequence of UniProt Q9NVR5 (Q9NVR5 whole entry): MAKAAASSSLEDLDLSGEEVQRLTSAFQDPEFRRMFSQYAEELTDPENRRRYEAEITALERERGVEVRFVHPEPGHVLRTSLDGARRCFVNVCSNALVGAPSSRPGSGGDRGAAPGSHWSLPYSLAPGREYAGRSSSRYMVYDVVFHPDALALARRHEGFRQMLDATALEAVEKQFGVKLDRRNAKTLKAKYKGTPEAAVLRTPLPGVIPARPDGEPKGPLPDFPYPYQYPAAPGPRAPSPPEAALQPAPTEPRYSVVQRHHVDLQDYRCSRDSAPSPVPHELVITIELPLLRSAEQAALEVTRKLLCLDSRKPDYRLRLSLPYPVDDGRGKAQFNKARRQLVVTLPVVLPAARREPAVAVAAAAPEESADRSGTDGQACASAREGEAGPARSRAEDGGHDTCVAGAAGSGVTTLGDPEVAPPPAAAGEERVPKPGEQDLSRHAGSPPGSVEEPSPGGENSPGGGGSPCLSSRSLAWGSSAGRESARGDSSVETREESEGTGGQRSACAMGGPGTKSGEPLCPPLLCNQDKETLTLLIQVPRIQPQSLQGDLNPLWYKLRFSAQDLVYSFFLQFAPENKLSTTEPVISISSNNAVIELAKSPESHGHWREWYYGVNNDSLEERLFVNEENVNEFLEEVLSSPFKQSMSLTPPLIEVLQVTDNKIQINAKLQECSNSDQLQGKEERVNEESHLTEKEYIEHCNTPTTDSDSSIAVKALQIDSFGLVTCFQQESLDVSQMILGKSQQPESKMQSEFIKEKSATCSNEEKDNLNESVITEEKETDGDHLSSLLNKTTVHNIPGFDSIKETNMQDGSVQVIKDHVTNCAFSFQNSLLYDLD
# Sequence of UniProt Q9NVG8 (Q9NVG8 whole entry): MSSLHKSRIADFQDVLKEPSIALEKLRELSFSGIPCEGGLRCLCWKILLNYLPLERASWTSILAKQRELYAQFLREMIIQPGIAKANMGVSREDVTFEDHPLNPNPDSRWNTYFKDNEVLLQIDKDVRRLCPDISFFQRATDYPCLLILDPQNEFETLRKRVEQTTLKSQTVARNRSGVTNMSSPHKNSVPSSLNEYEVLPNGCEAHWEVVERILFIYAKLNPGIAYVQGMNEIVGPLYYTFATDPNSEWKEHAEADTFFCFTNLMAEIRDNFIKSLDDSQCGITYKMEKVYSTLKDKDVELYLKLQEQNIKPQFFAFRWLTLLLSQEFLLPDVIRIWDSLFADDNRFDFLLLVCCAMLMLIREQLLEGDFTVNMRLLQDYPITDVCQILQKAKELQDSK
Target,NP40-soluble protein abundance (concentration: 0.1mM),NP40-soluble protein abundance (concentration: 0.5mM),NP40-soluble protein abundance (concentration: 1mM),NP40-soluble protein abundance (concentration: 2mM),NP40-soluble protein abundance (concentration: 4mM),NP40-soluble protein abundance (concentration: 6mM),NP40-soluble protein abundance (concentration: 8mM),NP40-soluble protein abundance (concentration: 10mM)
UniProt Q96B97|Q96B97-2,0.941 ± 0.12,0.938 ± 0.1,0.962 ± 0.1,0.943 ± 0.13,0.949 ± 0.1,0.935 ± 0.098,0.982 ± 0.11,0.966 ± 0.12
TBC1D13 (UniProt Q9NVG8),0.962 ± 0.036,0.985 ± 0.048,0.927 ± 0.046,0.896 ± 0.047,0.857 ± 0.071,0.866 ± 0.066,0.847 ± 0.1,0.822 ± 0.089
FAM120C (UniProt Q9NX05),1 ± 0.021,1.04 ± 0.017,1.04 ± 0.036,1.09 ± 0.065,1.12 ± 0.068,1.18 ± 0.077,1.25 ± 0.08,1.25 ± 0.061
EXOSC4 (UniProt Q9NPD3),1.07 ± 0.061,0.988 ± 0.057,0.996 ± 0.015,0.994 ± 0.11,1.12 ± 0.023,1.12 ± 0.095,1.11 ± 0.089,1.16 ± 0.054
UniProt Q9NVR5,0.928 ± 0.076,0.944 ± 0.078,0.923 ± 0.048,0.885 ± 0.16,0.866 ± 0.12,0.931 ± 0.13,0.869 ± 0.086,0.906 ± 0.082
UniProt Q92900|Q92900-2,1.01 ± 0.025,1.01 ± 0.04,0.936 ± 0.034,0.971 ± 0.065,0.957 ± 0.049,0.937 ± 0.057,0.898 ± 0.035,0.884 ± 0.011
NCAPG (UniProt Q9BPX3),0.992 ± 0.015,1.06 ± 0.016,0.986 ± 0.03,1.03 ± 0.044,0.978 ± 0.042,1.01 ± 0.047,0.987 ± 0.056,1.01 ± 0.031
